# According to article PMC7862700, “An all-to-all approach to the identification of sequence-specific readers for epigenetic DNA modifications on cytosine”:
# Key:
# Assay in all cases: DAPPL (digital affinity profiling via proximity ligation, sequencing); 10 mM Tris-HCl pH 7.5, 50 mM NaCl, 1 mM DTT, 4% glycerol, room temperature, 30 min; GST-TFs on glutathione beads, 16-mer random dsDNA library, 0.1% formaldehyde crosslink after washing; high values mean tight binding
# FEV = target: T1, FEV (Homo sapiens, UniProt Q99581 1-238); details: protein: recombinant; tags: N-terminal GST; dsDNA, one strand shown
# T1 sequence: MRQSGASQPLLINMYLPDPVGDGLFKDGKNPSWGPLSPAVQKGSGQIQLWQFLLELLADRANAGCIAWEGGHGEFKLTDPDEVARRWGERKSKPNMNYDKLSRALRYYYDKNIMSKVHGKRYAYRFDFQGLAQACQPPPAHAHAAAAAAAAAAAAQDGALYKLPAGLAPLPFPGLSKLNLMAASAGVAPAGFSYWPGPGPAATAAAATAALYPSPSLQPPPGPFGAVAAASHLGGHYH
# Procedure, shortened: (§1)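 In yeast, human transcription factors were expressed with a GST fusion, then pulled down on glutathione beads and given DNA barcodes. Pooled with a tag-only sample, they were exposed to 200 nmole of a 16-mer random double-stranded DNA library (Tris/NaCl/DTT/glycerol buffer, room temperature, 30 min), washed, crosslinked with 0.1% formaldehyde, proximity-ligated using BsaI/T4 ligase for 1 h at 37 °C, PCR-amplified and read on an Illumina NextSeq500. Each hexamer's frequency of reads for a factor, divided by the matching frequency for the tag-only sample, gives the binding signal.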
# ETV5 = ETV5 (Homo sapiens, UniProt P41161 1-510); details: protein: recombinant; tags: N-terminal GST; dsDNA, one strand shown
# Procedure, shortened: as §1
# HSF1 = HSF1 (Homo sapiens, UniProt Q00613 1-529); details: protein: recombinant; tags: N-terminal GST; chain copies: 3; dsDNA, one strand shown
# Procedure, shortened: as §1
# SPIC = target: T2, SPIC (Homo sapiens, UniProt Q8N5J4 1-248); details: protein: recombinant; tags: N-terminal GST; dsDNA, one strand shown
# T2 sequence: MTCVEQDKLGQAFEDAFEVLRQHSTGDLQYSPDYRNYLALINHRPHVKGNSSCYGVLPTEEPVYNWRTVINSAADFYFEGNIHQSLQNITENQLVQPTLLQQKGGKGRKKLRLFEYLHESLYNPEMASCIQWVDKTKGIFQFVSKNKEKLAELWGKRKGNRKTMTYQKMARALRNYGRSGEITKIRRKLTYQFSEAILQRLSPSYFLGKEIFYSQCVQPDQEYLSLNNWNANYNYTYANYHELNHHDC
# Procedure, shortened: as §1
# ELF4 = ELF4 (Homo sapiens, UniProt Q99607 1-663); details: protein: recombinant; tags: N-terminal GST; dsDNA, one strand shown
# Procedure, shortened: as §1
# ELK4 = target: T3, ELK4 (Homo sapiens, UniProt P28324-2 1-405); details: protein: recombinant; tags: N-terminal GST; dsDNA, one strand shown
# T3 sequence: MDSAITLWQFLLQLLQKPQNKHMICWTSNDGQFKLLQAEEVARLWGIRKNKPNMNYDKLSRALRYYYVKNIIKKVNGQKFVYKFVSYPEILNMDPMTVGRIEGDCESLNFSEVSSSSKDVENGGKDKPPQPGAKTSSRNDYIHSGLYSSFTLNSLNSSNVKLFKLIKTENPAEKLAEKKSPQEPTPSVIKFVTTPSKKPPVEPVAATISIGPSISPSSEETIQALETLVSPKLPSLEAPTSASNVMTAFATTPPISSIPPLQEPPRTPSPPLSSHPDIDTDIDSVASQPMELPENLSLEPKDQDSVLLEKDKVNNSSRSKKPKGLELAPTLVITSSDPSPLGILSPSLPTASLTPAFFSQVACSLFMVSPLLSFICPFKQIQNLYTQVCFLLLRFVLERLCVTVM
# Procedure, shortened: as §1
# ETV2 = target: T4, ETV2 (Homo sapiens, UniProt O00321 1-342); details: protein: recombinant; tags: N-terminal GST; dsDNA, one strand shown
# T4 sequence: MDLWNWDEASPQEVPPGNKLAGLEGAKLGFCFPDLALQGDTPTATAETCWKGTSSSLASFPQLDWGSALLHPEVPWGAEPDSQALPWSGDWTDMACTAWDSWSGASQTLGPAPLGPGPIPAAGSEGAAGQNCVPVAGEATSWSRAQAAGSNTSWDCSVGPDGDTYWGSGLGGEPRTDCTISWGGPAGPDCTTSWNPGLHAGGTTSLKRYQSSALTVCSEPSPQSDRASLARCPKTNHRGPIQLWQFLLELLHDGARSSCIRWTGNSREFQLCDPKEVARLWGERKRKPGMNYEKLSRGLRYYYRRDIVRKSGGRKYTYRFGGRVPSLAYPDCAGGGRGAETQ
# Procedure, shortened: as §1
# ELF3 = target: T5, ELF3 (Homo sapiens, UniProt P78545 1-371); details: protein: recombinant; tags: N-terminal GST; dsDNA, one strand shown
# T5 sequence: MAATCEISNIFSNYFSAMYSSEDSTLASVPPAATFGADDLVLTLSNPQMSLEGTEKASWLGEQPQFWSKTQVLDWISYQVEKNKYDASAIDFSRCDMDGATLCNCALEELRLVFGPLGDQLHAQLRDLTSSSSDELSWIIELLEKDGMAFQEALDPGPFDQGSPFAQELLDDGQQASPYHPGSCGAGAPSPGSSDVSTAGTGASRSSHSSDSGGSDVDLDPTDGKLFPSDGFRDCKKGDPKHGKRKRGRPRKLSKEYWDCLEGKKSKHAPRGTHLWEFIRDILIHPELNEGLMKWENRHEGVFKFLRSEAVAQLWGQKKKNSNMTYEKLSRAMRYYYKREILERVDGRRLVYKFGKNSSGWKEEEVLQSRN
# Procedure, shortened: as §1
# ETV1 = ETV1 (Homo sapiens, UniProt P50549 1-477); details: protein: recombinant; tags: N-terminal GST; dsDNA, one strand shown
# Procedure, shortened: as §1
# ERF = target: T6, ERF (Homo sapiens, UniProt P50548 1-548); details: protein: recombinant; tags: N-terminal GST; dsDNA, one strand shown
# T6 sequence: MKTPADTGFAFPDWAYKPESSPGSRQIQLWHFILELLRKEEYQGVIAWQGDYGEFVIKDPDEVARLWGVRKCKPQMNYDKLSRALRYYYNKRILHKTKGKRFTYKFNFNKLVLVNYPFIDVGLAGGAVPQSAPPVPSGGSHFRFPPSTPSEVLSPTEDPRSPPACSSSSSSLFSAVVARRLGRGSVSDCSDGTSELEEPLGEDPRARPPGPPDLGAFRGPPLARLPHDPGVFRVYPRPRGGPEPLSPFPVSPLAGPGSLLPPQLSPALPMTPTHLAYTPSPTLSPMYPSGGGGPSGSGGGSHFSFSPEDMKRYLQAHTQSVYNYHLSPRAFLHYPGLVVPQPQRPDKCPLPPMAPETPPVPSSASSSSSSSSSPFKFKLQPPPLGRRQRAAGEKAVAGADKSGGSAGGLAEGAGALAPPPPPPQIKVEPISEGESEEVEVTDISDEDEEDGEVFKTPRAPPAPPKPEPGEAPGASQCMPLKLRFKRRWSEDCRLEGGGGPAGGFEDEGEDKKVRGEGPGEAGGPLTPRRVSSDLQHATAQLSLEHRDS
# Procedure, shortened: as §1
# ETV3L = target: T7, ETV3L (Homo sapiens, UniProt Q6ZN32 1-361); details: protein: recombinant; tags: N-terminal GST; dsDNA, one strand shown
# T7 sequence: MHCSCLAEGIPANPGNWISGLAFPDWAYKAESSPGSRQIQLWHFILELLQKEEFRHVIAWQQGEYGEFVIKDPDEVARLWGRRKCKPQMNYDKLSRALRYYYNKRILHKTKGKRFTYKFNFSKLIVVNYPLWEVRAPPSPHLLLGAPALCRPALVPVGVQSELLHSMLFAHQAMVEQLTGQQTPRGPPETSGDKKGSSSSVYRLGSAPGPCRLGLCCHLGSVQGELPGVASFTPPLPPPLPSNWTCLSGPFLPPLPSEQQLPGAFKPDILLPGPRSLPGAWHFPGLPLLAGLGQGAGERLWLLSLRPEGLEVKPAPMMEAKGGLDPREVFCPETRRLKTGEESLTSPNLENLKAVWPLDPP
# Procedure, shortened: as §1
# ETS2 = target: T8, ETS2 (Homo sapiens, UniProt P15036 1-469); details: protein: recombinant; tags: N-terminal GST; dsDNA, one strand shown
# T8 sequence: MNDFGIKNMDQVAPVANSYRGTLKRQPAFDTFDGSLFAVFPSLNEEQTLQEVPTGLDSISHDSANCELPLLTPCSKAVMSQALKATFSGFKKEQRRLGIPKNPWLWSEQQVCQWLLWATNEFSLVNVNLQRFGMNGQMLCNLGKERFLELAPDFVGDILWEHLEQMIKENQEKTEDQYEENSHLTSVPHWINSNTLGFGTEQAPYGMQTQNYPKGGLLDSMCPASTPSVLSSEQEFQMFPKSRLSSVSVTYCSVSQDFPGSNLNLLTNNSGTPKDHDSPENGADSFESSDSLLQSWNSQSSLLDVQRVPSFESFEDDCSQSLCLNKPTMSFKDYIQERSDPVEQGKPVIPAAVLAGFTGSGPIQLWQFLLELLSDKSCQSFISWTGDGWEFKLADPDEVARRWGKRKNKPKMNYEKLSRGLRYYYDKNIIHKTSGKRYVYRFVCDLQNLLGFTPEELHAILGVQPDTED
# Procedure, shortened: as §1
# SPDEF = target: T9, SPDEF (Homo sapiens, UniProt O95238 1-335); details: protein: recombinant; tags: N-terminal GST; dsDNA, one strand shown
# T9 sequence: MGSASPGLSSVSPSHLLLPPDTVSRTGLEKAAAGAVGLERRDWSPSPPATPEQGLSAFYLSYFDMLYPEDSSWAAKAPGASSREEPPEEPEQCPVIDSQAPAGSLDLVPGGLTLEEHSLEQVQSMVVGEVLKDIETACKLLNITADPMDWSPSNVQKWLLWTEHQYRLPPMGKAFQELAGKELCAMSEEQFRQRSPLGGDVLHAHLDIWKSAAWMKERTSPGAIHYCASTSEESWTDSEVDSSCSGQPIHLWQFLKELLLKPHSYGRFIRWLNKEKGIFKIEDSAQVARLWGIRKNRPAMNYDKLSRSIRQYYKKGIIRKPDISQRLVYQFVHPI
# Procedure, shortened: as §1
# ETV7 = target: T10, ETV7 (Homo sapiens, UniProt Q9Y603 1-341); details: protein: recombinant; tags: N-terminal GST; dsDNA, one strand shown
# T10 sequence: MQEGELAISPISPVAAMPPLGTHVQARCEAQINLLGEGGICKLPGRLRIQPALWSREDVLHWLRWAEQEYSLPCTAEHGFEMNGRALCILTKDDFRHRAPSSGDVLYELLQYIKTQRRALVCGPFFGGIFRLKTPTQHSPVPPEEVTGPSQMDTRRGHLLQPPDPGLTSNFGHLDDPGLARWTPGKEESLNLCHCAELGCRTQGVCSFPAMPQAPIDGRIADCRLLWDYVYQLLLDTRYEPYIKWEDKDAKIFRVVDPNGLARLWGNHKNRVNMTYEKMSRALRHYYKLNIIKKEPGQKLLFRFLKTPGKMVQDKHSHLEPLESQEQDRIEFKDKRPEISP
# Procedure, shortened: as §1
# ELF5 = target: T11, ELF5 (Homo sapiens, UniProt Q9UKW6-2 1-255); details: protein: recombinant; tags: N-terminal GST; dsDNA, one strand shown
# T11 sequence: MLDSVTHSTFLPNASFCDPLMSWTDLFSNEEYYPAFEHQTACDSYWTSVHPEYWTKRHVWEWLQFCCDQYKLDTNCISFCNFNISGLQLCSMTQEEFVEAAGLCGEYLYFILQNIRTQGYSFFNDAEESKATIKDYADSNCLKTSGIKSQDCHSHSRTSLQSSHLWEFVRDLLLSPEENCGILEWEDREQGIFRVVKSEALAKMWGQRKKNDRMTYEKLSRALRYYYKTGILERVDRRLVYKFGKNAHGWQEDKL
# Procedure, shortened: as §1
# ETV3 = target: T12, ETV3 (Homo sapiens, UniProt P41162-2 1-143); details: protein: recombinant; tags: N-terminal GST; dsDNA, one strand shown
# T12 sequence: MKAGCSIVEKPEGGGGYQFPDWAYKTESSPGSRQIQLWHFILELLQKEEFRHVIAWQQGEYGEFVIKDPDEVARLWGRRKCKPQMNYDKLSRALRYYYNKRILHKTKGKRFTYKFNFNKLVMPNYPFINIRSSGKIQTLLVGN
# Procedure, shortened: as §1
# ETV6 = ETV6 (Homo sapiens, UniProt P41212 1-452); details: protein: recombinant; tags: N-terminal GST; dsDNA, one strand shown
# Procedure, shortened: as §1
# Sequence of ETV5 (P41161 whole entry): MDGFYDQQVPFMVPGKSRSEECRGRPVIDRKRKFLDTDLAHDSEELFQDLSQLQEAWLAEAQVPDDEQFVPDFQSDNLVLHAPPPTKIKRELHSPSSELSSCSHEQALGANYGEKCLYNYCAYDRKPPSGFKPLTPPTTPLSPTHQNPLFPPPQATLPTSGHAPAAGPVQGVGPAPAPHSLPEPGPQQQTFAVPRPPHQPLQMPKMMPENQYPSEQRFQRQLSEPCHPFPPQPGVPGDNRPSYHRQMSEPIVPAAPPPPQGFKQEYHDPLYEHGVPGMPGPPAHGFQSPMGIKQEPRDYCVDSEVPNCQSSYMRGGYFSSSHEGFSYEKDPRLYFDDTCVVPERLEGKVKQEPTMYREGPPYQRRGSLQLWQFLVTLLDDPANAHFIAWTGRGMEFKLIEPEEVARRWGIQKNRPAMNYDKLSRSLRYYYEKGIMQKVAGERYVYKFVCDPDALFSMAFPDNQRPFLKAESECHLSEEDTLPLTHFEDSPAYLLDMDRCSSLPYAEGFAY
# Sequence of ETV1 (P50549 whole entry): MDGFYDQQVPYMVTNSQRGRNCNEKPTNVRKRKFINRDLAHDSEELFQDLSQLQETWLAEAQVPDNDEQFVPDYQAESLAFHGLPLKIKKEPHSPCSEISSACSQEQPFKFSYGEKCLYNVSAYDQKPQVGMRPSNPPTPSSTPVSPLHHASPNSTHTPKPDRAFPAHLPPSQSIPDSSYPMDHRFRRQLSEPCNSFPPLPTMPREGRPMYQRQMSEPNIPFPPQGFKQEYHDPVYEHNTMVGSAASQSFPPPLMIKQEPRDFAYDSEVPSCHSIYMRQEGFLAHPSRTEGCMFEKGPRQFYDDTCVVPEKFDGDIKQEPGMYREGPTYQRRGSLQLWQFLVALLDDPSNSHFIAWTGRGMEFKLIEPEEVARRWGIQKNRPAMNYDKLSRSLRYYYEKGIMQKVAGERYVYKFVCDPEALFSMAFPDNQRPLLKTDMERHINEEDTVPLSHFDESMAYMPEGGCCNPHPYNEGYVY
# Sequence of ELF4 (Q99607 whole entry): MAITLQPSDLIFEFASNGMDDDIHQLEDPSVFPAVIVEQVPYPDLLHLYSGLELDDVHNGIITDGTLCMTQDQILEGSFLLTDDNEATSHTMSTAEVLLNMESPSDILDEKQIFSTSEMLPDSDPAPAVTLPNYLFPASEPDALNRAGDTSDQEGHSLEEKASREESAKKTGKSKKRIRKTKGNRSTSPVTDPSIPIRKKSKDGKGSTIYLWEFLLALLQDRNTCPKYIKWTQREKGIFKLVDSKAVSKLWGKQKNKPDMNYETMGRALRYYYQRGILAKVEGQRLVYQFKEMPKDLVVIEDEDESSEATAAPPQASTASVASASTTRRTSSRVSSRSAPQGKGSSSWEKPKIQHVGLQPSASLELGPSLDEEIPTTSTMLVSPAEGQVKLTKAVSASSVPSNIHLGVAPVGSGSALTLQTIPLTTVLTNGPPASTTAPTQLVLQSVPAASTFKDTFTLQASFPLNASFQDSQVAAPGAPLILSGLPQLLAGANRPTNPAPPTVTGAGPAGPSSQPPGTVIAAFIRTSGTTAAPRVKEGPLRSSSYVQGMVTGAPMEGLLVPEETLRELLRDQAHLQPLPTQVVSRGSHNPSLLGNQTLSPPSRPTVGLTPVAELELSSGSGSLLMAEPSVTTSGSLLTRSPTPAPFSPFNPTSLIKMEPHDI
# Sequence of ETV6 (P41212 whole entry): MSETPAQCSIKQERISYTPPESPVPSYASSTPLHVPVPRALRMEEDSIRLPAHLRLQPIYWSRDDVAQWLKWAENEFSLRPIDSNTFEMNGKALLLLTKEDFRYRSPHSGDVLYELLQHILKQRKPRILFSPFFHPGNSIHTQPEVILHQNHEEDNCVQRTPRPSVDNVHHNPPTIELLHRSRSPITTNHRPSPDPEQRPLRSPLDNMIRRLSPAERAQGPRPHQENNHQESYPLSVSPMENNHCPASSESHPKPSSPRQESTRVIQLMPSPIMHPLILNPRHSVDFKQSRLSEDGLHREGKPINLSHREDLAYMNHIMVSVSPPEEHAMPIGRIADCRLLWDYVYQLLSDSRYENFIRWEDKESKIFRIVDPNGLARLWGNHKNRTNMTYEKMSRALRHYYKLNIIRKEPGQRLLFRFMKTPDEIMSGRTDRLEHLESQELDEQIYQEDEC
# Sequence of HSF1 (Q00613 whole entry): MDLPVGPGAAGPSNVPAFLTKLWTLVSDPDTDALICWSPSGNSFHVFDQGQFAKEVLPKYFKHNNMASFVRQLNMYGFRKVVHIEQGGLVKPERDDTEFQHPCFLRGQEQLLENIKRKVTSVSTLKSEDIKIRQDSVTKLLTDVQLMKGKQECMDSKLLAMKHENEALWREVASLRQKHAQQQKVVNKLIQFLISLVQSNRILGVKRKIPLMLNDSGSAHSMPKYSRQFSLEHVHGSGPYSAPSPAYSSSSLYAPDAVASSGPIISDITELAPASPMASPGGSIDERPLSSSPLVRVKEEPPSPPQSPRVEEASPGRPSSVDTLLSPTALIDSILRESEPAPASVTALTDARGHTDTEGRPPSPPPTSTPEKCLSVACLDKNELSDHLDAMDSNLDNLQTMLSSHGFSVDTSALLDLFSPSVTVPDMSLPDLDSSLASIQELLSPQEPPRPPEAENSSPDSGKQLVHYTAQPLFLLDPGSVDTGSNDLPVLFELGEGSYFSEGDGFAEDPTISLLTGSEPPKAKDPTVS
sequence,measurement,setting,value
GCTCGT,binding signal,FEV,"1.06 fold enrichment (6-mer frequency, TF over GST control)"
same,binding signal,ETV5,"1.17 fold enrichment (6-mer frequency, TF over GST control)"
same,binding signal,HSF1,"1.07 fold enrichment (6-mer frequency, TF over GST control)"
same,binding signal,SPIC,"1.14 fold enrichment (6-mer frequency, TF over GST control)"
same,binding signal,ELF4,"1.24 fold enrichment (6-mer frequency, TF over GST control)"
same,binding signal,ELK4,"1.11 fold enrichment (6-mer frequency, TF over GST control)"
same,binding signal,ETV2,"1.29 fold enrichment (6-mer frequency, TF over GST control)"
same,binding signal,ELF3,"1.16 fold enrichment (6-mer frequency, TF over GST control)"
same,binding signal,ETV1,"1.15 fold enrichment (6-mer frequency, TF over GST control)"
same,binding signal,ERF,"1.2 fold enrichment (6-mer frequency, TF over GST control)"
same,binding signal,ETV3L,"1.23 fold enrichment (6-mer frequency, TF over GST control)"
same,binding signal,ETS2,"1.12 fold enrichment (6-mer frequency, TF over GST control)"
same,binding signal,SPDEF,"1.15 fold enrichment (6-mer frequency, TF over GST control)"
same,binding signal,ETV7,"1.11 fold enrichment (6-mer frequency, TF over GST control)"
same,binding signal,ELF5,"1.1 fold enrichment (6-mer frequency, TF over GST control)"
same,binding signal,ETV3,"1.15 fold enrichment (6-mer frequency, TF over GST control)"
same,binding signal,ETV6,"1.16 fold enrichment (6-mer frequency, TF over GST control)"
